# Shown is part of a subset that was picked to be rich in hits.
# Lassa entry inh = qHTS for Inhibitors of binding or entry into cells for Lassa Virus; AID 540256, 2011; Lassa virus pseudotype entry inhibition, cell reporter; Potency, µM (titrated, usually from 37.9 µM), without a hit: top-dose activity change, negative = inhibition, hits mostly inhibitors; 1.2% of 300,000 active; calls by dose curve; tested in HEK293 cells; also: potency is read from the fitted curve at half-maximal effect; % is scaled to controls: 0 for no effect and ±100 for the full control effect; nearly all actives have a fitted effect of over 50% in size
# CHX counter = Cycloheximide Counterscreen for Small Molecule Inhibitors of Shiga Toxin; max response, %; cell reporter, cycloheximide protein synthesis inhibition counterscreen; 12% of 300,000 active; in the data active = max response mostly above about 13%, no sharp cut-off; inactive = mostly below about 14%; also: read at 38.3 µM for the half of the compounds with a filed dose; 0% is about no effect
# VACV mCherry inh = qHTS for Stage-Specific Inhibitors of Vaccinia Orthopoxvirus: mCherry Reporter Primary qHTS; Vaccinia virus mCherry reporter infection, fluorescence; Potency, µM (titrated, usually from 36.5 µM), for inactives: top-dose activity change, negative = inhibition, actives largely listed as inhibitors; 0.63% of 310,000 active; AID 720579, 2013; calls by dose curve; tested in A549 cells; also: potency is read from the fitted curve at half-maximal effect; % is scaled to controls: 0 for no effect and ±100 for the full control effect; nearly all actives have a fitted effect of over 35% in size
# Vaccinia Venus = qHTS for Stage-Specific Inhibitors of Vaccinia Orthopoxvirus: Venus Reporter Primary qHTS; AID 720580, 2013; Vaccinia virus Venus reporter expression, fluorescence; 0.46% of 330,000 active; Potency, µM (top dose mostly 36.5 µM), inactives show top-dose activity change, negative = inhibition, actives largely listed as inhibitors; calls by dose curve; tested in A549 cells; also: potency is read from the fitted curve at half-maximal effect; % is scaled to controls: 0 for no effect and ±100 for the full control effect; nearly all actives have a fitted effect of over 30% in size
# MARV entry inh = qHTS for inhibitors of binding or entry into cells for Marburg Virus | Potency, µM (titrated, usually from 37.8 µM), for the others: at the highest dose activity change, negative = inhibition, usual class: inhibitors | 1.8% of 300,000 active | Marburg virus pseudotyped entry inhibition, cell reporter | AID 540276, 2011; calls by dose curve; tested in HEK293 cells; also: potency is read from the fitted curve at half-maximal effect; % is scaled to controls: 0 for no effect and ±100 for the full control effect
# Shiga inhibitor = A qHTS for Small Molecule Inhibitors of Shiga Toxin; Vero cells, Shiga toxin protein synthesis inhibition reporter; inhibition, % at 38.7 µM; 9.2% of 290,000 active; in the data active = inhibition mostly above about 28%, no sharp cut-off; inactive = mostly below about 43%; also: 0% is about no effect
# * hit, by the source's call; i = inactive; ? = inconclusive; / = not tested or not shown; ! = not active in a repeat; [ ] = remark or other dose.
SMILES,Lassa entry inh,CHX counter,VACV mCherry inh,Vaccinia Venus,MARV entry inh,Shiga inhibitor
COc1ccccc1OCCn1cc(/C=N/NC(=O)c2ccncc2)c2ccccc21,?,2,i,-1%,7%,26
CCOc1cc(-c2nc(-c3ccncc3)no2)cc(OCC)c1OCC,-14%,-1,-14%[1.46 µM],-17%,0%,-4
COc1ccc(-c2nc3cc(C)ccc3cc2CN(C(=O)c2ccc(C)s2)C2CC2)cc1OC,/,/,-21%,-9%,/,/
O=C(c1ccc(CSc2nc3ccncc3[nH]2)cc1)N1CCCCCC1,/,18*,-19%,-10%,/,39
CCOc1ccc(Nc2nc3ccccc3n3nnnc23)cc1,/,59*,?,-16%,/,100*
N/C(Cc1ccc([N+](=O)[O-])cc1)=N\OC(=O)c1ccco1,?,35*,/,/,?,35*
Cc1ccc(Cl)cc1N1CCN(C(=O)CCn2c(=O)c3cccn3c3cccnc32)CC1,0%[46.1 µM],/,?,-25%,/,/
Cc1ccc(CCNC(=O)CCn2nc(-c3ccc(Cl)cc3)ccc2=O)cc1,3%[46.1 µM],/,-12%,-11%,/,/
O=C(CSC1=Nc2ccccc2N=C(c2ccc(F)cc2)C1)NCc1ccc(Cl)cc1,7%[46.1 µM],/,-21%,-17%,/,/
Cc1ccc(S(=O)(=O)N(C)CC(=O)O/N=C(\N)c2cccnc2)cc1,0%,/,i,-16%,20%,/
O=C(CCCC(=O)c1ccc(F)cc1)c1ccc(F)cc1,?,55*,-14%,-13%,?,107*
Cc1ccc(S(=O)(=O)N2CCOCC2)cc1NC(=O)COC(=O)COc1ccc(C#N)cc1,/,/,i,-11%,/,/
COc1ccc(C2=NCN(c3ccc(C)cc3)C(=S)N2)cc1,-1%,36*,-5%,-26%,4%,42
COc1cc(/C=N/NC(=O)c2ccccc2)ccc1O,/,26*,/,/,/,60*
CCCc1oc2ccc(NS(=O)(=O)c3ccc(OCC)cc3)cc2c1C(=O)OCC,?,/,-27%[7.34 µM],-25%[7.34 µM],-23%[46.1 µM],/
COc1ccc(NC(=O)c2cc(SC)ccc2Cl)cc1,-23%,-3,-1%,-24%,-7%,9
COc1ccc(-c2csc(N(CCCN(C)C)C(=O)c3ccccc3C)n2)cc1,10µM*,-10,?,?,?,-11
Cc1c(CN2CCOc3c(cc(-c4ncc(C(F)(F)F)cc4Cl)cc3OCC3CCCO3)C2)cnn1C (stereo unspecified),/,/,i,-18%,/,/
Cc1ccc(-c2nn3c(C)nnc3s2)cc1N,15%,16*,/,/,?,48
CCCC1=NN2C(=N)/C(=C\c3cc(C)n(Cc4ccccc4)c3C)C(=O)N=C2S1,/,-1,/,/,/,3
Cc1ccc2[nH]c3c(c2c1)CCc1cn[nH]c1-3,?,25*,-23%,-15%,2%,28*
Cc1ccc(CSc2nc3ccncc3[nH]2)cc1,/,15,-10%,-6%,/,-3
Cc1csc(NC(=O)c2cccs2)n1,?,55*,-13%,-17%,0%[46.1 µM],100*
O=C(Nc1ccc(F)cc1F)Nc1csc2ccccc12,?,42*,?,-25%,?,117*
COc1cc(NC(=O)Cn2cc(S(=O)(=O)c3ccccc3)c(=O)c3ccccc32)cc(OC)c1,-24%[46.1 µM],/,-6%,-1%,1%[46.1 µM],/
SMILES,Lassa entry inh,CHX counter,VACV mCherry inh,Vaccinia Venus,MARV entry inh,Shiga inhibitor
N#Cc1cnn2c(N)c(-c3ccc(Cl)cc3)cnc12,?,5,-13%,-8%,-9%[46.1 µM],-5
N#CC(C#N)=Cc1ccccc1OCc1ccccc1,/,43*,/,/,/,23
COc1ccc(NC(=O)CCSc2ccc(F)cc2)cc1,-20%[46.1 µM],34*,i,-3%,?,57*
CCCCCNC(=O)C1C(=O)Nc2ccccc2C(=O)N1c1c(C)cccc1C (stereo unspecified),/,/,-8%,-5%,/,/
Cc1cc(C(=O)CN2C(=O)NC3(CCCc4ccccc43)C2=O)c(C)n1Cc1ccco1 (stereo unspecified),/,2,/,/,-8%,3
Cc1ccc(NC(=O)NC(=O)COc2c(F)c(F)cc(F)c2F)c(C)c1,8%,/,i,-2%,6%,/
CCC(=O)NC(c1ccc(Cl)cc1Cl)c1ccc2cccnc2c1O (stereo unspecified),?,11,2µM*,?,11µM*,/
Cc1nc2ccc(NC(=O)Cc3ccccc3F)cc2s1,/,58*,i,-13%,?,103*
CC(C)(C)S(=O)(=O)c1cnc2c(-c3ccsc3)cnn2c1N,28%,49*,i,-5%,?,65
O=C(N/N=C/c1c(O)n(Cc2ccco2)c(=O)[nH]c1=O)c1ccccc1,/,34*,/,/,/,80
COc1cc(N2Cc3ccccc3C2)ccc1C=O,?,8,-1%,-7%,7.9µM*,11
CCOC(=O)c1c[nH]c2c3c(ccc2c1=O)CCCC3,1%,22*,/,/,?,45
CCOc1ccc2nc(N3CCCC(C(=O)Nc4ccc(OC)cc4)C3)sc2c1 (stereo unspecified),/,/,-24%,-29%,?,/
Nc1ccc(-n2nc3ccccc3n2)cc1,?,/,?,-2%,?,/
O=C(N/N=C/c1cc(Br)c(O)c(Br)c1)c1cccc(C(F)(F)F)c1,0%,-9,-13%,-7%,30%,-7
O=C(Nc1nc(-c2ccc3c(c2)OCCO3)cs1)C1CCCC1,/,49*,/,/,/,149*
O=c1cnc2ccccc2n1Cc1ccc(Br)cc1,18%,18*,-20%,-15%,4%[46.1 µM],56*
COc1cccc(-c2ccc(NC(=O)C3CCCN(Cc4ccccn4)C3)cc2)c1 (stereo unspecified),/,/,-9%,-14%,/,/
COc1cccc(NC(=O)c2cc3c(-c4ccc(Cl)cc4)nn(C)c3s2)c1,?,/,-24%,-15%,-22%[46.1 µM],/
Cc1nnc(N2CCC(C(=O)NCc3ccc(N(C)C)cc3)CC2)c2nn(-c3ccccc3)c(C)c12,?,/,13µM*,13µM*,/,/
CCOc1ccc(NC(=O)c2ccco2)c([N+](=O)[O-])c1,?,66*,i,-23%,?,40*
COc1ccccc1N(Cc1cc(=O)[nH]c2ccccc12)C(=O)c1cccc([N+](=O)[O-])c1,/,-3,?,-9%,/,-11
O=C(O)c1ccccc1NC(c1ccccc1)c1ccc2cccnc2c1O (stereo unspecified),?,/,8.9µM*,?,?,/
CCOc1ccc(NC(=O)CC2C(=O)N(c3cccc(OC)c3)C(=O)N2CCOC)cc1 (stereo unspecified),/,0,-15%[7.34 µM],5%[7.34 µM],/,-20
CCOc1ccc(C(=O)NCCc2sc(-c3ccc(OC)c(OC)c3)nc2C)cc1,?,/,-27%,-26%,/,/
CC(=O)c1ccc(NC(=O)C2CC(=O)N(Cc3ccccc3)C2)cc1 (stereo unspecified),-17%,29*,/,/,14%,101*
COc1ccccc1CNC(=O)CCCn1c(=O)c2ccccc2n(Cc2ccccc2C#N)c1=O,11%[46.1 µM],/,-8%,-9%,5%[46.1 µM],/
Cc1c(Cl)cccc1NC(=O)CCC(=O)c1cccs1,/,14,/,/,/,15

# Screening data: PubChem BioAssay, National Center for Advancing Translational Sciences (NCATS)
